Assay results: PubChem BioAssay (Tox21)
A number with no mark means an inactive call. Inconclusive results are not listed. Where a call stands in place of a potency, no number is given. Active and inactive are the calls of the source. Unless noted, the call rests on the fitted dose curve; in most records, active means well fitted curve in the direction sought with a large enough effect in the repeat runs; inconclusive means weak or mixed curves; inactive means no such curve, though single readings can be large; an effect the other way counts as inactive or inconclusive.

Columns and labels:
[1] = A CellTox Green Cytotoxicity Assay to monitor cytotoxicity in HepG2 cells - 32 hour (AID 1224883); further: nearly all actives have a fitted effect of over 50% in size
Outline: (§1)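 Using 1536-well format, dye-containing HepG2 suspension was seeded, allowed 5 h at 37 C/5% CO2, dosed by pintool with compounds, positive and negative controls, and imaged for fluorescence across 40 h.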

[2] = A CellTox Green Cytotoxicity Assay to monitor cytotoxicity in HEK293 cells - 8 hour (AID 1224884); further: nearly all actives have a fitted effect of over 35% in size
Outline: (§2)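 Fluorescence intensity, read at 0, 8, 16, 24, 32 and 40 h of compound treatment, reflected dye binding to DNA of dead HEK293 cells; compounds (23 nL, DMSO) were added 5 h after plating cells with reagent.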

[3] = qHTS RealTime-Glo MT Cell Viability Assay in HepG2 cells - 16 hour (AID 1224885); further: nearly all actives have a fitted effect of over 50% in size
Outline: (§3)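 Compound treatment began 5 h after plating HepG2 cells (600/well) with NanoLuc luciferase and prosubstrate. Plates stayed at 37 C for 40 h; luminescence was captured at six time points, 0 h through 40 h.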

[4] = qHTS RealTime-Glo MT Cell Viability Assay in HEK293 cells - 24 hour (AID 1224886); further: top concentration of the series differs between compounds; nearly all actives have a fitted effect of over 50% in size
Outline: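 Quantitative high-throughput screen of the Tox21 10K library in HEK293: cells and RealTime-Glo reagents plated together, compound added at 5 h, luminescence monitored through 40 h at 37 C.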

[5] = qHTS RealTime-Glo MT Cell Viability Assay in HepG2 cells - 0 hour (AID 1224889); further: nearly all actives have a fitted effect of over 50% in size; further: potency means the concentration at half of the fitted maximal effect
Outline: as §3

[6] = A CellTox Green Cytotoxicity Assay to monitor cytotoxicity in HepG2 cells - 8 hour (AID 1224890); further: nearly all actives have a fitted effect of over 45% in size
Outline: as §1

[7] = qHTS assay to identify small molecule antagonists of the estrogen receptor alpha (ER-alpha) signaling pathway using the BG1 cell line in the presence of 0.1 nM 17-beta-estradiol - cell viability counter screen (AID 1259241); further: nearly all actives have a fitted effect of over 40% in size
Outline: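 CellTiter-Fluor read (30 min, 37C) on ER-alpha/ERE-luc VM7Luc4E2 cells; 22 hr compound treatment; agonist 0.1 nM E2 final; same-well multiplex.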

[8] = qHTS assay to identify small molecule antagonists of the androgen receptor (AR) signaling pathway using the MDA cell line in the presence of 0.5 nM R1881 - cell viability counter screen (AID 1259242); further: nearly all actives have a fitted effect of over 45% in size
Outline: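 Viability of MDA-kb2 cells was multiplexed with the luciferase AR readout; after 16 hr with compounds and R1881 at 0.5 nM final, CellTiter-Fluor fluorescence was recorded.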

[9] = target: Estrogen receptor (Homo sapiens) (UniProt P03372); assay: qHTS assay to identify small molecule antagonists of the estrogen receptor alpha (ER-alpha) signaling pathway using the BG1 cell line in the presence of 0.1 nM 17-beta-estradiol (AID 1259244); further: nearly all actives have a fitted effect of over 50% in size
Chain of Estrogen receptor (Homo sapiens) (P03372 whole entry, looked up): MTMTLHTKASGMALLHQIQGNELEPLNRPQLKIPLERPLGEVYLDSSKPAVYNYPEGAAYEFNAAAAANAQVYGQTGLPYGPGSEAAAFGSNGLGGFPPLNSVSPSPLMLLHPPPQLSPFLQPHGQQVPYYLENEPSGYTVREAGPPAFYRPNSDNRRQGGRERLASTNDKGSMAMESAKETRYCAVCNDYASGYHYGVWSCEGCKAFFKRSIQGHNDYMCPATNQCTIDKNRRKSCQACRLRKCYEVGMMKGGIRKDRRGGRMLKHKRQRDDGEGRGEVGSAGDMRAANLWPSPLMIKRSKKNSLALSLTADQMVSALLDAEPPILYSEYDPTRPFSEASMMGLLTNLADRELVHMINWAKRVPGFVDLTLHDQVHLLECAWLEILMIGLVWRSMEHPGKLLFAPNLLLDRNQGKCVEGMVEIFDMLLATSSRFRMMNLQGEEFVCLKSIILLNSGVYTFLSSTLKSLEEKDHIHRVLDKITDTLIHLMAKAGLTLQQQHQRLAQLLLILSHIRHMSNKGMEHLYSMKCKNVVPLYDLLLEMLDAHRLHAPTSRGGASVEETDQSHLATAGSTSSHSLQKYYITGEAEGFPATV
Outline: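 Estradiol at 0.1 nM (final) stimulates the endogenous ER-alpha of VM7Luc4E2 cells carrying an ERE-driven luciferase; compounds are co-incubated 22 h at 37C and luciferase output quantified by luminescence.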

[10] = qHTS assay to identify small molecule HDAC inhibitors (AID 1259364); further: potency means the concentration at half of the fitted maximal effect;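 further: wild-type HCT-116 cells with endogenous class I/II HDAC activity; nearly all actives have a fitted effect of over 45% in size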
Outline: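 Read-out: luminescence of HDAC-Glo I/II reagent, 30 min RT, reflecting class I/II deacetylase activity in whole HCT-116 cells pre-exposed 2 h to DMSO-dissolved compounds.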

[11] = qHTS assay to identify small molecule HDAC inhibitors - cell viability counter screen (AID 1259365)
Outline: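 To flag cytotoxic hits, 1,500 wild-type HCT-116 cells per well, plated the day before, receive test compounds for 2hr at 37 C before CellTiter-Glo reagent and a luminescence read.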

[12] = qHTS assay to identify small molecule agonists of the sonic hedgehog signaling (Shh) pathway - cell viability counter screen (AID 1259366); further: nearly all actives have a fitted effect of over 50% in size
Outline: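 Fluorescence from CellTiter-Fluor reports live cells in this counter screen. NIH/3T3-derived Gli1-Luc reporter cells receive test compounds for 24hr at 37C; reagent goes in at 23hr.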

[13] = qHTS assay to identify small molecule antagonists of the sonic hedgehog signaling (Shh) pathway - cell viability counter screen (AID 1259367); further: nearly all actives have a fitted effect of over 55% in size
Outline: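 Seed 3T3 Gli1-Luc cells at 2,000 per well; incubate 4 hr; add compound in DMSO, then conditioned medium; incubate at 37C with 5% CO2; add CellTiter-Fluor after 23 hr; read fluorescence 1 hr later.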

[14] = qHTS assay to identify small molecule agonists of the sonic hedgehog signaling (Shh) pathway (AID 1259368; calls by dose curve;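 further: NIH/3T3-derived 3T3Gli1-Luc cells carrying a stable Gli1-driven firefly luciferase reporter; series mostly up to about 92 µM; nearly all actives have a fitted effect of over 15% in size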)
Outline: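 A Gli1 transcriptional response element controlled firefly luciferase in 3T3Gli1-Luc cells. Compounds and a positive control were added 4 hr after plating, and cells were incubated a further 24 hr at 37 C before luminescence detection.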

[15] = qHTS assay to identify small molecule antagonists of the sonic hedgehog signaling (Shh) pathway (AID 1259369; calls by dose curve; further: nearly all actives have a fitted effect of over 45% in size)
Outline: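 For antagonist detection, the reporter line received test compounds together with conditioned medium, incubated 24hr at 37 C, 5% CO2, then luminescence was recorded following 30min room-temperature luciferase reagent incubation.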

[16] = target: Estrogen receptor beta (Homo sapiens) (UniProt Q92731); assay: qHTS assay to identify small molecule agonists of the estrogen receptor beta (ER-beta) signaling pathway (AID 1259377; active means well fitted activation curve with a large enough effect in the signal ratio in the repeat runs, not every such curve was filed as active; the % refers to the signal ratio)
Chain of Estrogen receptor beta (Homo sapiens) (Q92731 whole entry, looked up): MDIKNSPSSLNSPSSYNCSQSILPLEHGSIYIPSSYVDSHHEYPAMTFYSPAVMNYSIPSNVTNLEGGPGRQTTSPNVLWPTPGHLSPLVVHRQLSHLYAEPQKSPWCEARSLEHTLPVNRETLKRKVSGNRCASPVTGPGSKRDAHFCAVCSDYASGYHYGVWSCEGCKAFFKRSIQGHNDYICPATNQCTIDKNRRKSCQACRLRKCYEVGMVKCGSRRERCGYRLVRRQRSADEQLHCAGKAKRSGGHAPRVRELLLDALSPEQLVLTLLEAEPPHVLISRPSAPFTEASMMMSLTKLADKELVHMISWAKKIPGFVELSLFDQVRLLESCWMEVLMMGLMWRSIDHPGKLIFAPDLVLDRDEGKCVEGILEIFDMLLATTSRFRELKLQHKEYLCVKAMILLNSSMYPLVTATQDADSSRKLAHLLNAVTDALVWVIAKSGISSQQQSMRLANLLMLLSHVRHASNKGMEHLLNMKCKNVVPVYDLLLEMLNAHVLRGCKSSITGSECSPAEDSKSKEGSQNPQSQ
Outline: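 Screening used GripTite ER-beta-UAS-bla cells held in 2% charcoal-stripped FBS medium. After overnight (16 hr) compound incubation at 37C, beta-lactamase activity was detected with a FRET substrate by fluorescence.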

[17] = qHTS RealTime-Glo MT Cell Viability Assay in HEK293 cells - 8 hour (AID 1224887)
Outline: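 Viable HEK293 cells reduce a cell-permeant prosubstrate; the product diffuses out and is consumed by NanoLuc in the medium to give light. Compounds went in after a 5 h incubation and plates were read over the treatment course.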

[18] = A CellTox Green Cytotoxicity Assay to monitor cytotoxicity in HEK293 cells - 16 hour (AID 1224888); further: nearly all actives have a fitted effect of over 35% in size
Outline: as §2

[19] = qHTS assay to identify small molecule phospholipidosis (PLD) inducers (AID 1259344; active means well fitted curve in the direction sought with a large enough effect; an effect the other way counts as inactive or inconclusive)
Outline: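 Quantitative HTS in HepG2: compound plus LipidTOX Red dye for 24 h, paraformaldehyde fixation with Hoechst 33342, widefield high-content imaging; amiodarone as positive and DMSO as negative control.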

[20] = target: Androgen receptor (Homo sapiens) (UniProt P10275); assay: qHTS assay to identify small molecule antagonists of the androgen receptor (AR) signaling pathway using the MDA cell line in the presence of 0.5 nM R1881 (AID 1259243); further: nearly all actives have a fitted effect of over 50% in size
Chain of Androgen receptor (Homo sapiens) (P10275 whole entry, looked up): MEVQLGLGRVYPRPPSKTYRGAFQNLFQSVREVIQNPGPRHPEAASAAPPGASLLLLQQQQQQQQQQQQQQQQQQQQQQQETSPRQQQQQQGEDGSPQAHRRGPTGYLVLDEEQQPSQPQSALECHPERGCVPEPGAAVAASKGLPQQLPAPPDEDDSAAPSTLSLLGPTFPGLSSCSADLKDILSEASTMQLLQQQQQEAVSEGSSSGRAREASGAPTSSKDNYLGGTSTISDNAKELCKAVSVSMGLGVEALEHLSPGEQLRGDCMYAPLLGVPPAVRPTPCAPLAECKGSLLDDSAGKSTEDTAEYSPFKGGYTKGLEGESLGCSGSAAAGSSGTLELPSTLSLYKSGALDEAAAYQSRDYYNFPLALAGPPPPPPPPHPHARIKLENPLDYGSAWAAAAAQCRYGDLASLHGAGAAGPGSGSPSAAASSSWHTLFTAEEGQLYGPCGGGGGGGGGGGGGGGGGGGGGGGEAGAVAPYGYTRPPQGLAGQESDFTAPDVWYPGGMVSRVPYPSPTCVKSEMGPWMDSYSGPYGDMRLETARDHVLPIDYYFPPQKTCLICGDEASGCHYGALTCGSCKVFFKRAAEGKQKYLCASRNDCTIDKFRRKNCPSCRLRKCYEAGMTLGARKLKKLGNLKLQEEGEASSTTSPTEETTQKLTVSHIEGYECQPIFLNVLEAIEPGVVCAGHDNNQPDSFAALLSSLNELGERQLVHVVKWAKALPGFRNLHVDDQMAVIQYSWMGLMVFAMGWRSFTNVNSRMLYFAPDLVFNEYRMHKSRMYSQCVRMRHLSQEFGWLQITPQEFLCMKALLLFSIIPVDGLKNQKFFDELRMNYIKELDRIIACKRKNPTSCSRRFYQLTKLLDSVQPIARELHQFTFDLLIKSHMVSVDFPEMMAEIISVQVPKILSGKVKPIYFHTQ
Outline: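 Reporter cells cultured without CO2 receive test chemicals, then 0.5 nM R1881 final; after 16 hr at 37C, ONE-Glo is added and light output recorded.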

## C[C@@H](O)[C@H]1C(=O)N2C(C(=O)O)=C(SCCN=CN)C[C@H]12
[1]
  Potency: inactive
[2]
  Potency: inactive
[3]
  outcome: inactive
[4]
  Potency: inactive
[5]
  Potency: inactive
[6]
  outcome: inactive
[7]
  Potency: inactive
[8]
  outcome: inactive
[9]
  Potency: inactive
[10]
  Potency: inactive
[11]
  outcome: inactive
[12]
  Potency: inactive
[13]
  Potency: inactive
[14]
  outcome: inactive
[15]
  Potency: inactive
[16]
  Potency: inactive

## NCCN1CCOCC1
[1]
  Potency: inactive
[3]
  outcome: inactive
[4]
  Potency: inactive
[17]
  Potency: inactive
[18]
  outcome: inactive
[5]
  Potency: inactive
[6]
  outcome: inactive
[7]
  Potency: inactive
[8]
  outcome: inactive
[10]
  Potency: inactive
[11]
  outcome: inactive
[12]
  Potency: inactive
[13]
  Potency: inactive
[14]
  outcome: inactive
[16]
  Potency: inactive

## COCCOC(=O)C1=C(C)NC(C)=C(C(=O)OC(C)C)C1c1cccc([N+](=O)[O-])c1 (stereo not given)
[1]
  Potency: inactive
[2]
  Potency: inactive
[5]
  Potency: 601 nM (active)
[6]
  outcome: inactive
[7]
  Potency: inactive
[8]
  outcome: inactive
[9]
  Potency: inactive
[19]
  outcome: inactive
[10]
  Potency: inactive
[11]
  outcome: inactive
[12]
  Potency: inactive
[13]
  Potency: inactive
[14]
  outcome: inactive

## CC(C)(C)c1n[nH]c(=S)n(N)c1=O
[1]
  Potency: inactive
[2]
  Potency: inactive
[3]
  outcome: inactive
[4]
  Potency: inactive
[18]
  outcome: inactive
[5]
  Potency: inactive
[6]
  outcome: inactive
[7]
  Potency: inactive
[9]
  Potency: inactive
[10]
  Potency: inactive
[11]
  outcome: inactive
[12]
  Potency: inactive
[14]
  outcome: inactive
[15]
  Potency: inactive

## O=C1c2ccccc2C(=O)c2cc(S(=O)(=O)O)ccc21
[1]
  Potency: inactive
[2]
  Potency: inactive
[3]
  outcome: inactive
[18]
  outcome: inactive
[5]
  Potency: inactive
[6]
  outcome: inactive
[8]
  outcome: inactive
[10]
  Potency: 2440 nM (active)
[11]
  outcome: inactive
[12]
  Potency: inactive
[13]
  Potency: inactive
[14]
  outcome: inactive
[15]
  Potency: inactive

## COc1ccc(S(=O)(=O)N2c3ccc(Cl)cc3[C@@](O)(c3ccccc3Cl)[C@H]2C(=O)N2CCC[C@@H]2C(N)=O)cc1OC
[1]
  Potency: inactive
[2]
  Potency: inactive
[3]
  outcome: inactive
[18]
  outcome: inactive
[5]
  Potency: inactive
[6]
  outcome: inactive
[8]
  outcome: inactive
[9]
  Potency: inactive
[19]
  outcome: inactive
[10]
  Potency: inactive
[11]
  outcome: inactive
[12]
  Potency: inactive
[13]
  Potency: inactive
[14]
  outcome: inactive

## CC1(CO)CN(c2ccccc2)NC1=O (stereo not given)
[1]
  Potency: inactive
[2]
  Potency: inactive
[3]
  outcome: inactive
[4]
  Potency: inactive
[18]
  outcome: inactive
[5]
  Potency: inactive
[6]
  outcome: inactive
[8]
  outcome: inactive
[20]
  Potency: inactive
[10]
  Potency: 24300 nM (active)
[11]
  outcome: inactive
[12]
  Potency: inactive
[14]
  outcome: inactive
[15]
  Potency: inactive

## COC(=O)CCc1ccc(OCC(O)CNC(C)C)cc1 (stereo not given)
[1]
  Potency: inactive
[2]
  Potency: inactive
[3]
  outcome: inactive
[4]
  Potency: inactive
[18]
  outcome: inactive
[5]
  Potency: inactive
[6]
  outcome: inactive
[7]
  Potency: inactive
[8]
  outcome: inactive
[10]
  Potency: inactive
[11]
  outcome: inactive
[12]
  Potency: inactive
[14]
  outcome: inactive
[15]
  Potency: inactive
[16]
  Potency: inactive

## COc1ccc2c(c1)C(=O)N(CCc1ccc(S(=O)(=O)NC(=O)NC3CCCCC3)cc1)C(=O)C2(C)C
[1]
  Potency: inactive
[3]
  outcome: inactive
[4]
  Potency: inactive
[17]
  Potency: inactive
[18]
  outcome: inactive
[5]
  Potency: inactive
[6]
  outcome: inactive
[8]
  outcome: inactive
[20]
  Potency: inactive
[9]
  Potency: inactive
[19]
  outcome: inactive
[10]
  Potency: inactive
[11]
  outcome: inactive
[12]
  Potency: inactive
[13]
  Potency: inactive
[15]
  Potency: inactive

## CC1(C)S[C@@H]2[C@H](N=CN3CCCCCC3)C(=O)N2[C@H]1C(=O)O
[1]
  Potency: inactive
[3]
  outcome: inactive
[4]
  Potency: inactive
[17]
  Potency: inactive
[18]
  outcome: inactive
[5]
  Potency: inactive
[6]
  outcome: inactive
[7]
  Potency: inactive
[9]
  Potency: inactive
[10]
  Potency: inactive
[11]
  outcome: inactive
[12]
  Potency: inactive
[13]
  Potency: inactive
[14]
  outcome: inactive
[15]
  Potency: inactive
[16]
  Potency: inactive

## CC(C)(C)NC(N)=O
[1]
  Potency: inactive
[3]
  outcome: inactive
[4]
  Potency: inactive
[5]
  Potency: inactive
[6]
  outcome: inactive
[8]
  outcome: inactive
[20]
  Potency: inactive
[10]
  Potency: inactive
[11]
  outcome: inactive
[12]
  Potency: inactive
[13]
  Potency: inactive
[14]
  outcome: inactive
[15]
  Potency: inactive
[16]
  Potency: inactive
